Laboratory results published in PubChem BioAssay (Tox21).
Inconclusive results are not listed. Calls of active or inactive are those of the source. Unless noted, the call rests on the fitted dose curve; in most records, active means well fitted curve in the direction sought with a large enough effect in the repeat runs; inconclusive means weak or mixed curves; inactive means no such curve, though single readings can be large; an effect the other way counts as inactive or inconclusive.

Assays:
[1] = qHTS assay to identify aromatase inhibitors - cell viability counter screen (AID 743084);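 further: cells stimulated with testosterone during compound exposure; nearly all actives have a fitted effect of over 55% in size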
[2] = molecular target: Aryl hydrocarbon receptor (Homo sapiens) (UniProt P35869); assay: qHTS assay to identify small molecule that activate the aryl hydrocarbon receptor (AhR) signaling pathway (AID 743085); further: nearly all actives have a fitted effect of over 15% in size; further: potency means the concentration at half of the fitted maximal effect;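 on activation: HG2L7.5c1 human HepG2 liver cells with stably integrated DRE-driven firefly reporter; series mostly up to about 70 µM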
Sequence of Aryl hydrocarbon receptor (Homo sapiens) (P35869 whole entry, looked up): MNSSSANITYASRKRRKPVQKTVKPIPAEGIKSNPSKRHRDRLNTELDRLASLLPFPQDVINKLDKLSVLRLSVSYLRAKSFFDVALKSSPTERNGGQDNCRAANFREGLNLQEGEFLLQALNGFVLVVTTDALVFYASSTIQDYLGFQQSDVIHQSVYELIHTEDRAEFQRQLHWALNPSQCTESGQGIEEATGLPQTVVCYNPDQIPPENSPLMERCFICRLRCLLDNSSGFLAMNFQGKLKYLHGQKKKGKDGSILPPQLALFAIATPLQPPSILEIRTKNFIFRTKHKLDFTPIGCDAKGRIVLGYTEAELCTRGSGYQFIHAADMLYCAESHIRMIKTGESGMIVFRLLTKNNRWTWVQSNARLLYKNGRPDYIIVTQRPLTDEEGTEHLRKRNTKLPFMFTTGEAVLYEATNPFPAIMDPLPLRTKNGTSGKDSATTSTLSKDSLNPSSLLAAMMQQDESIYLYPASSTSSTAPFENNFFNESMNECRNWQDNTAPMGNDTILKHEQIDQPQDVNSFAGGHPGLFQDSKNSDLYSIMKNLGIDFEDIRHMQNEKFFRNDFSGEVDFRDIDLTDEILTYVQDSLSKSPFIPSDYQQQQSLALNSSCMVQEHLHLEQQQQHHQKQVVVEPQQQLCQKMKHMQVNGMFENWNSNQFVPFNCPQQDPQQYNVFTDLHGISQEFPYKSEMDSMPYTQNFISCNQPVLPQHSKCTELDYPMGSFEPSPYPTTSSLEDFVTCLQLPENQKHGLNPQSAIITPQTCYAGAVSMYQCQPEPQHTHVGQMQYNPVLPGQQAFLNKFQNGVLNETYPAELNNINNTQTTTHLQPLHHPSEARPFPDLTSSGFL
Method in brief: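 HepG2 cells stably carrying a 20-DRE firefly luciferase reporter (HG2L7.5c1) treated with compound for 24 hr at 37C. Luciferase read by ONE-Glo luminescence, with CellTiter-Fluor viability read first.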

[3] = qHTS assay to identify small molecule that activate the aryl hydrocarbon receptor (AhR) signaling pathway - cell viability counter screen (AID 743086);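 further: HepG2 liver cells carrying the AhR DRE luciferase reporter; series mostly up to about 70 µM; nearly all actives have a fitted effect of over 45% in size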
Method in brief: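 Cytotoxicity counter screen: CellTiter-Fluor signal (30 min, 37 C) in 4000 HepG2 cells/well carrying the DRE-luciferase reporter, following 24 h compound exposure at 37 C.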

[4] = molecular target: Peroxisome proliferator-activated receptor gamma (Homo sapiens) (UniProt P37231); assay: qHTS assay to identify small molecule antagonists of the peroxisome proliferator-activated receptor gamma (PPARg) signaling pathway (AID 743191; calls by dose curve; further: series mostly up to about 63 µM; nearly all actives have a fitted effect of over 30% in size)
Sequence of Peroxisome proliferator-activated receptor gamma (Homo sapiens) (P37231 whole entry, looked up): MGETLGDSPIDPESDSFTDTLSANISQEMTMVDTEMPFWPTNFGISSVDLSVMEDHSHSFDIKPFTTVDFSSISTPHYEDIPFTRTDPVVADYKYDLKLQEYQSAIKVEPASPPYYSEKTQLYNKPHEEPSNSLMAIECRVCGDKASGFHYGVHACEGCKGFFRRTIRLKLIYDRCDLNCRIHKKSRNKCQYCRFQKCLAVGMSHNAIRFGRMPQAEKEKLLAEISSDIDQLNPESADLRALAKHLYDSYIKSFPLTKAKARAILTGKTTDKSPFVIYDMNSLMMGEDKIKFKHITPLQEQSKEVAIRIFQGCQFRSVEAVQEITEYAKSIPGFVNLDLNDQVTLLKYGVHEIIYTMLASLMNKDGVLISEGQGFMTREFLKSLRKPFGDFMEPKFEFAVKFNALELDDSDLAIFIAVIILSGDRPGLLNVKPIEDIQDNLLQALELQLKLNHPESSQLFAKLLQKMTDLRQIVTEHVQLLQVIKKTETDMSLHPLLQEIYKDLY
Method in brief: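 Beta-lactamase reporter under UAS control in HEK293H PPARg-bla cells; compound treatment 17 h at 37C. Read-out: fluorescence intensity after 1 h room-temperature incubation with LiveBLAzer B/G FRET substrate.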

[5] = qHTS assay to identify small molecule antagonists of the peroxisome proliferator-activated receptor gamma (PPARg) signaling pathway - cell viability counter screen (AID 743194); further: nearly all actives have a fitted effect of over 55% in size
Method in brief: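 Viability was measured as CellTiter-Glo luminescence in GeneBLAzer PPARg UAS-bla HEK293H cells. These cells had been exposed 17 h at 37 C to compounds together with rosiglitazone at 50 nM final, with the beta-lactamase readout taken in the same wells.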

[6] = qHTS assay for small molecule agonists of the antioxidant response element (ARE) signaling pathway - cell viability counter screen (AID 743203; calls by dose curve; further: nearly all actives have a fitted effect of over 55% in size)
Method in brief: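 Compounds in DMSO were pinned onto ARE-bla HepG2 cells plated 5 hrs earlier at 2,000 cells/well. Sixteen hours later at 37C/5% CO2, CellTiter-Glo was added and luminescence measured after 30 min at room temperature.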

[7] = qHTS assay for small molecule activators of the heat shock response signaling pathway - cell viability counter screen (AID 743209); further: nearly all actives have a fitted effect of over 50% in size
Method in brief: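 Counter screen for cytotoxicity in HeLa HSE-bla reporter cells. Treatment was 5 h at 37 C; viability was detected by luminescent ATP assay (CellTiter-Glo) in the same wells as the beta-lactamase read.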

[8] = qHTS assay for small molecule activators of the heat shock response signaling pathway (AID 743210; active means well fitted activation curve with a large enough effect in the signal ratio in the repeat runs, with a control signal flat, not every such curve was filed as active; the % refers to the signal ratio;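 further: HeLa cells with beta-lactamase reporter driven by heat shock elements; series mostly up to about 63 µM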)
Method in brief: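 HeLa HSE-bla cells, overnight plating; cpd in DMSO 5 h, 37 C; LiveBLAzer B/G FRET substrate 2.5 h RT; fluorescence intensity read.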

[9] = qHTS assay to identify small molecule agonists of the peroxisome proliferator-activated receptor delta (PPARd) signaling pathway - cell viability counter screen (AID 743211); further: nearly all actives have a fitted effect of over 55% in size
Method in brief: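 PPARd-bla HEK293H cells (3000/well) were pre-incubated 5 h at 37 C, then exposed to compound for 17 h at 37 C. After 2 h with LiveBLAzer substrate, CellTiter-Glo was added to the same wells; luminescence read after 30 min at room temperature.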

[10] = molecular target: Peroxisome proliferator-activated receptor delta (Homo sapiens) (UniProt Q03181); assay: qHTS assay to identify small molecule agonists of the peroxisome proliferator-activated receptor delta (PPARd) signaling pathway (AID 743212; calls by dose curve)
Sequence of Peroxisome proliferator-activated receptor delta (Homo sapiens) (Q03181 whole entry, looked up): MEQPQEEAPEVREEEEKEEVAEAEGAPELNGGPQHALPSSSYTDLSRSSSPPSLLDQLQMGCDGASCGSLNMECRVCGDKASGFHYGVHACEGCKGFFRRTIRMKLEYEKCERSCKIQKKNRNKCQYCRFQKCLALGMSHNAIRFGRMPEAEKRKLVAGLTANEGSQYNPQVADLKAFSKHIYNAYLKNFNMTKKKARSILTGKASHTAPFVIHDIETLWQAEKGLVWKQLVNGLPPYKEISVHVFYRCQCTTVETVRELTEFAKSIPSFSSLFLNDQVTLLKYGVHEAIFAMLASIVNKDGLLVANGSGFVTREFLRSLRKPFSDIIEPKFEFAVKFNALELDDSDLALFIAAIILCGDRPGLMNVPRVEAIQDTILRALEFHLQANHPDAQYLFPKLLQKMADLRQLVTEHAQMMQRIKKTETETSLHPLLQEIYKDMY
Method in brief: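 HEK293H PPARd-bla cells; 5 h preincubation 37 C/5% CO2; compound (DMSO) 37 C; LiveBLAzer B/G FRET substrate 2 h RT; fluorescence intensity.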

[11] = qHTS assay to identify small molecule agonists of the farnesoid-X-receptor (FXR) signaling pathway - cell viability counter screen (AID 743218); further: nearly all actives have a fitted effect of over 45% in size
Method in brief: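 After 16 h at 37 C with test compounds, FXR-bla HEK 293T cells were given LiveBLAzer B/G substrate for 2 h at RT and then CellTiter-Glo; luminescence was taken after 30 min.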

[12] = molecular target: Bile acid receptor (Homo sapiens) (UniProt Q96RI1); assay: qHTS assay to identify small molecule agonists of the farnesoid-X-receptor (FXR) signaling pathway (AID 743220; active means well fitted activation curve with a large enough effect in the signal ratio in the repeat runs, not every such curve was filed as active; the % refers to the signal ratio)
Sequence of Bile acid receptor (Homo sapiens) (Q96RI1 whole entry, looked up): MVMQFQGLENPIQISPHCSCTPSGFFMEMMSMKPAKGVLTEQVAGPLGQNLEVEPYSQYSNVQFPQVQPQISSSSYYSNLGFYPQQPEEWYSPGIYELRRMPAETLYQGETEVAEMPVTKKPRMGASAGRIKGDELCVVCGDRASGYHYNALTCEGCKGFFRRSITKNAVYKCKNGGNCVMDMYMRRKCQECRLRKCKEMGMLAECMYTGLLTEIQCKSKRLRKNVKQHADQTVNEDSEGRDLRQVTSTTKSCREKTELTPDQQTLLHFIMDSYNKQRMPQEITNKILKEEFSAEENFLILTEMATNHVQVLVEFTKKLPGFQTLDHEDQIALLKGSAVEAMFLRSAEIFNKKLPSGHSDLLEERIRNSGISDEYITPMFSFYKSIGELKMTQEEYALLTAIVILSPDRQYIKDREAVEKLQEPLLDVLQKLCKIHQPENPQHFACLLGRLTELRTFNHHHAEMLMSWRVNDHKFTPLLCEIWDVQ
Method in brief: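 Beta-lactamase reporter under UAS control in GeneBLAzer FXR HEK 293T cells (5000/well) measured with LiveBLAzer FRET substrate after 2 h at room temperature. Compound exposure lasted 16 h at 37C.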

[13] = qHTS assay for small molecule agonists of the antioxidant response element (ARE) signaling pathway (AID 743202; active means well fitted activation curve with a large enough effect in the signal ratio in the repeat runs, not every such curve was filed as active; the % refers to the signal ratio; further: potency means the concentration at half of the fitted maximal effect)
Method in brief: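 Quantitative high-throughput format in HepG2 cells bearing an integrated ARE-beta-lactamase reporter. Compound exposure lasted 16 h at 37 C, and fluorescence was read 2 h after adding LiveBLAzer B/G substrate at room temperature.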

[14] = qHTS assay to identify small molecule antagonists of the peroxisome proliferator-activated receptor delta (PPARd) signaling pathway - cell viability counter screen (AID 743213); further: nearly all actives have a fitted effect of over 50% in size
Method in brief: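 PPARd-bla HEK293H cells (3000/well) got compound plus 300 nM L165041 agonist for 17 h at 37 C. Viability in the same wells came from CellTiter-Glo luminescence after 30 min at room temperature.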

[15] = molecular target: Peroxisome proliferator-activated receptor delta (Homo sapiens) (UniProt Q03181); assay: qHTS assay to identify small molecule antagonists of the peroxisome proliferator-activated receptor delta (PPARd) signaling pathway (AID 743215; active means well fitted inhibition curve with a large enough effect in the signal ratio in the repeat runs, not every such curve was filed as active; the % refers to the signal ratio;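 further: cells stimulated with agonist L165041 at 300 nM final during compound exposure; series mostly up to about 62 µM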)
Method in brief: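 With L165041 present at 300 nM final, compounds were incubated 17 h at 37 C on PPARd UAS-bla HEK293H cells. A FRET-based beta-lactamase substrate was then applied for 2 h at room temperature and fluorescence intensity recorded.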

[16] = qHTS assay to identify small molecule antagonists of the farnesoid-X-receptor (FXR) signaling pathway - cell viability counter screen (AID 743221; active means well fitted cell-killing curve with a large enough effect in the repeat runs, not every such curve was filed as active; further: nearly all actives have a fitted effect of over 50% in size)
Method in brief: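 GeneBLAzer FXR-UAS-bla HEK 293T cells, compound plus chenodeoxycholic acid (50 uM final), 16 h at 37 C. CellTiter-Glo added to the same wells after the beta-lactamase read; luminescence read after 30 min at room temperature as viability.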

[17] = molecular target: Vitamin D3 receptor (Homo sapiens) (UniProt P11473); assay: qHTS assay to identify small molecule agonists of the vitamin D receptor (VDR) signaling pathway (AID 743222; calls by dose curve)
Sequence of Vitamin D3 receptor (Homo sapiens) (P11473 whole entry, looked up): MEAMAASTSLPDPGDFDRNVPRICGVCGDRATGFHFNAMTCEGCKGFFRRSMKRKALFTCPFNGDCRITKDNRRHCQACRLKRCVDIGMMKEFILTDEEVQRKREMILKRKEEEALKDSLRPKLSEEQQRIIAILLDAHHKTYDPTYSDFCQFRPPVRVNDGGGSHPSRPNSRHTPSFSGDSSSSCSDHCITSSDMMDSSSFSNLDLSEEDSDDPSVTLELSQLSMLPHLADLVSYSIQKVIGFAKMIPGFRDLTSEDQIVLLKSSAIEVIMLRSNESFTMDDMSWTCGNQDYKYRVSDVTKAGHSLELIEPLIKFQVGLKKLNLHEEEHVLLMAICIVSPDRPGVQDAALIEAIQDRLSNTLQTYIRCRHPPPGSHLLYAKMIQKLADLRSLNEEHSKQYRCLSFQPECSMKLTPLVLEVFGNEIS
Method in brief: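 VDR-bla cells were seeded, left 4 h, treated with compounds in DMSO for 16 h, incubated 2 h at RT with B/G FRET substrate, and read for fluorescence.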

[18] = molecular target: Vitamin D3 receptor (Homo sapiens) (UniProt P11473); assay: qHTS assay to identify small molecule antagonists of the vitamin D receptor (VDR) signaling pathway (AID 743223; active means well fitted inhibition curve with a large enough effect in the signal ratio in the repeat runs, not every such curve was filed as active; the % refers to the signal ratio)
Method in brief: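 VDR-bla cells were treated with compound plus 3 nM final 1alpha,25-dihydroxyvitamin D3 for 16 h at 37C. Beta-lactamase reporter read by B/G FRET substrate fluorescence after 2 h at room temperature. qHTS format.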

[19] = molecular target: Bile acid receptor (Homo sapiens) (UniProt Q96RI1); assay: qHTS assay to identify small molecule antagonists of the farnesoid-X-receptor (FXR) signaling pathway (AID 743217; active means well fitted inhibition curve with a large enough effect in the signal ratio in the repeat runs, not every such curve was filed as active; the % refers to the signal ratio)
Method in brief: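 In this cell-based antagonist screen, inhibition of CDCA-driven (50 uM final) UAS-beta-lactamase expression in HEK 293T cells was measured by FRET fluorescence following 16 h compound exposure at 37 °C.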

[20] = molecular target: Peroxisome proliferator-activated receptor gamma (Homo sapiens) (UniProt P37231); assay: qHTS assay to identify small molecule agonists of the peroxisome proliferator-activated receptor gamma (PPARg) signaling pathway (AID 743094; active means well fitted activation curve with a large enough effect in the signal ratio in the repeat runs, not every such curve was filed as active; the % refers to the signal ratio)
Method in brief: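 Following 5 h plating at 37C, PPARg-bla HEK293H cells receive compound or DMSO for 17 h; fluorescence intensity is recorded after LiveBLAzer B/G loading for 1 h at room temperature.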

Measured: Potency

CO[Si](CCCS)(OC)OC
inactive: [1] | [2] | [3] | [4] | [5] | [6] | [7] | [8] | [9] | [10] | [11] | [12]

Cc1cccc(Nc2ccncc2S(=O)(=O)NC(=O)NC(C)C)c1
inactive: [1] | [2] | [3] | [4] | [5] | [13] | [6] | [7] | [8] | [9] | [14] | [15] | [12] | [16] | [17] | [18]

O=C1NC2NC(=O)NC2N1 (stereo not drawn)
inactive: [1] | [2] | [3] | [4] | [5] | [13] | [7] | [8] | [9] | [10] | [14] | [19] | [11] | [12] | [16] | [17] | [18]

COc1cccc2sc(N)nc12
active: [2] 27.5 µM
inactive: [1] | [3] | [20] | [13] | [6] | [7] | [8] | [10] | [14] | [15] | [19] | [11] | [12] | [16] | [17] | [18]

CCCCC[Si](OCC)(OCC)OCC
inactive: [1] | [2] | [3] | [4] | [5] | [13] | [6] | [7] | [8] | [14] | [15] | [16]

CCCO
inactive: [1] | [2] | [3] | [4] | [5] | [13] | [6] | [7] | [8] | [9] | [10] | [14] | [11] | [16] | [17]

C=CCOCC(O)CCl (stereo not drawn)
inactive: [1] | [2] | [3] | [4] | [5] | [7] | [8] | [9] | [15] | [11] | [16] | [17] | [18]

CC1(N)CCC(C(C)(C)N)CC1 (stereo not drawn)
inactive: [1] | [2] | [3] | [20] | [5] | [13] | [7] | [8] | [9] | [10] | [14] | [11] | [16] | [17] | [18]

Cc1cc(O)c2c(c1)C(=O)c1cccc(O)c1C2=O
active: [2] 26.7 µM | [13] 10.6 µM
inactive: [1] | [3] | [20] | [5] | [6] | [7] | [8] | [10] | [14] | [15] | [11] | [12] | [16] | [17] | [18]

CCN(Cc1cccc(S(=O)(=O)O)c1)c1ccccc1
inactive: [1] | [2] | [3] | [20] | [5] | [13] | [6] | [7] | [14] | [19] | [11] | [12] | [16] | [17] | [18]

Cc1nc(C)nc(N2C[C@@H](C)N(c3ccnc([C@@H](C)O)n3)[C@@H](C)C2)n1
inactive: [1] | [2] | [3] | [4] | [5] | [6] | [7] | [8] | [9] | [14] | [19] | [11] | [12] | [16] | [17] | [18]

Nc1cc(Cl)cc(S(=O)(=O)O)c1O
inactive: [1] | [2] | [3] | [20] | [5] | [7] | [8] | [9] | [14] | [11] | [16] | [18]

C1=C\CC/C=C\CC/1
inactive: [1] | [2] | [3] | [4] | [5] | [13] | [6] | [7] | [8] | [9] | [10] | [14] | [11] | [16] | [17] | [18]
